From the OligoGym collection

These sequences were tested against DMXL1 (assay: pooled miR-30 sensor sort-seq; sequence = guide strand). Settings: shRNA.
Further: reference of the scale not given here.

Sequence | sensor-assay potency score (higher = more potent)
TTTGTTTCTGAAAACACTGCTA | 0.164
TTCTATATCATCATCTACCCAA | -0.207
TTTCTAAATAGTATCTACTTAA | -0.599
TTGACTGCTTTCACATTTGTTT | -0.678
TTTAACACTATGACATACTGAT | 0.376
TTACACATTCTACTTTAGGCAA | -0.183
TTTCTATTAATGGTAGATCTGG | -0.715
TTGAACTCGTTCTTTACTGGAA | -0.246
AAATAGTACATAATTGTCCCAT | 0.365
TTTCTGAACTTCCATCTGGAGA | -0.95
TTTTCTATAATTCTGAATCAGA | -0.788
TAAGTTAAAAGCATTGTGCATT | -0.306
ATTACTTACACATTCTACTTTA | -0.377
TTTCATTAAATGAACTTGGGAA | 0.382
TAATTCTTGCTTTACCTCCAGG | -0.447
